ClpP mod: qHTS Assay for Activators of ClpP; ATP-dependent Clp protease proteolytic subunit (Bacillus subtilis (strain 168)), P80244; purified B. subtilis ClpP, FRET peptide cleavage, 20 min; Potency, µM (titrated, usually from 57.5 µM), inactives show at the top dose activity change, negative = active; hit rate 1.9% among 340,000; active = well fitted falling curve with a large enough effect; inconclusive = small, poorly fitted or top-dose-only effect; inactive = no such curve, though single readings can be large or run the other way; also: potency is read from the fitted curve at half-maximal effect; the source files actives as falling curves though it sought activators and does not explain the sign; nearly all actives have a fitted effect of over 65% in size
Target sequence (P80244 whole entry, looked up): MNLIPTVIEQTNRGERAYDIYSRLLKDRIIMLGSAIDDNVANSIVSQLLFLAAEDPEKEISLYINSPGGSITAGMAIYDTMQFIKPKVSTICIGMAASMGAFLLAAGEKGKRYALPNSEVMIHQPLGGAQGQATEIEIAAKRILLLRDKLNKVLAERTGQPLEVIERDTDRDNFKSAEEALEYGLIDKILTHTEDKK
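ClpP 10 microg/mL final, pH 8 Tris/KCl buffer with BSA, glycerol, Tween-20; compound pinned in; FRET-FV substrate; RT 20 min; Ex320/Em430; ΔFRET vs ADEP 5.8 microM, DMSO, no enzyme.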
BCR signal inh: inhibitors of chronic active B-cell receptor signaling; ABC-DLBCL IkBa-CBG/CBR reporter, luminescence ratio, 4 h; Potency, µM (titrated, usually from 46.1 µM), without a hit: at the top dose activity change, negative = inhibition, actives largely listed as inhibitors; hit rate 0.05% among 340,000; active = well fitted inhibition curve with a large enough effect in the signal ratio, with a control signal flat, not every such curve was filed as active; inconclusive = small, poorly fitted or top-dose-only effect, or effect the other way, or a change in a side signal; the % refers to the signal ratio;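 also: potency is read from the fitted curve at half-maximal effect; plate controls were basal doxycycline-induced cells for no effect and cells given 10 µM MG132 for full effect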
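Concentration-response series (up to 46 uM) were applied to TMD8 dual-reporter cells for 4 h at 37C with doxycycline. Green/red ratio, after filter-overlap correction, defined %Activity; red signal alone was normalised to basal cells and zero luminescence.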
KCNH2 3.1 inh: blocks the human KCNH2 3.1 channel isoform. U2OS KCNH2 3.1, thallium flux FluxOr; active compounds read low. activity change, % (tested at about 1.8 µM). hit rate 0.95% among 340,000;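 active = maximum activity change below -70%; inconclusive = maximum activity change from -70% to -50%; inactive = maximum activity change above -50%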;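 also: thallium influx rate constant from kinetic fluorescence after stimulation buffer; % is scaled to controls: 0 for no effect and ±100 for the full control effect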
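Normalized rate constant (relative to positive and negative DMSO controls) derived from a 2 min kinetic fluorescence read after stimulation; U2OS cells expressing the 3.1 isoform via virus at 1.77 x 10^8 /mL.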
hERG WT inh: blocks the wildtype human KCNH2 potassium channel; Q12809; activity change, % at 1.84 µM; U2OS, BacMam KCNH2, thallium flux FluxOr; active compounds read low; hit rate 0.37% among 340,000;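 active = maximum activity change below -70%; inconclusive = maximum activity change between -70% and -50%; inactive = maximum activity change above -50%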; also: % is scaled to controls: 0 for no effect and ±100 for the full control effect
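U2OS cells transduced with wild-type KCNH2 virus are loaded with FluxOr dye for 45 min, and thallium flux is measured in kinetic reads before and after stimulation buffer. Rate constants are normalized to DMSO controls.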
ALOX12 inh: blocks human arachidonate 12S-lipoxygenase. hit rate 1.1% among 580,000. Potency, µM (top dose mostly 108 µM), for inactives: at the top dose activity change, negative = inhibition, actives largely listed as inhibitors. AID 1671190. purified 12hLO, xylenol orange hydroperoxide absorbance; active = well fitted inhibition curve with a large enough effect; inconclusive = small, poorly fitted or top-dose-only effect, or another doubt; inactive = no such curve, though single readings can be large or run the other way; also: potency is read from the fitted curve at half-maximal effect; % is scaled to controls: 0 for no effect and ±100 for the full control effect
Target sequence (P18054 whole entry, looked up): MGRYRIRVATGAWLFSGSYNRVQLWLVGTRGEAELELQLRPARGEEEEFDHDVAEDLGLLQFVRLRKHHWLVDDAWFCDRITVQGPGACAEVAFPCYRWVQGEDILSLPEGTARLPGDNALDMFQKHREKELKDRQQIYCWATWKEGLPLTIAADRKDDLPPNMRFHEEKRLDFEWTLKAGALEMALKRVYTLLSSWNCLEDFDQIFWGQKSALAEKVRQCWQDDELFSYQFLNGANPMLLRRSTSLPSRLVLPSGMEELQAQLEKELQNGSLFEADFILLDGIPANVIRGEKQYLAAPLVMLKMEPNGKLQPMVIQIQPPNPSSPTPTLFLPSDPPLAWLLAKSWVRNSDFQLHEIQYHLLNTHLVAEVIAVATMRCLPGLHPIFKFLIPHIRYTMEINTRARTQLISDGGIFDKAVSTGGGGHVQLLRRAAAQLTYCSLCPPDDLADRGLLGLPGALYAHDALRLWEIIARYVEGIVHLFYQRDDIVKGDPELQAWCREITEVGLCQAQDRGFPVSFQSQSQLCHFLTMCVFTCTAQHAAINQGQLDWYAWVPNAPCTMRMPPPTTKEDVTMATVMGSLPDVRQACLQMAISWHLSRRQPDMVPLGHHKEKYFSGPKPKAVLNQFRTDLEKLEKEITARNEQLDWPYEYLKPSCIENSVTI
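Purified human 12hLO at 150 nM in 25 mM Hepes, 0.01% Triton X-100, pH 7.0, preincubated 15 min at room temperature with compound. Reaction started with 40 uM arachidonic acid, 30 min at room temperature. Hydroperoxide measured by Fe-xylenol orange, 573/405 nm absorbance ratio.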
LDHA block: blocks human lactate dehydrogenase A; hit rate 0.15% among 480,000; P00338; activity change, % (values are at about 110 or 230 µM); AID 1347041; purified LDHA, NADH/diaphorase-resazurin fluorescence; active compounds read low; in the data active = activity change below about -30%; inconclusive = mostly about -25% to -30%;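 also: plate controls were DMSO wells for no effect and wells without enzyme for full effect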
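Human LDH5 (2 nM) was incubated with 0.06 mM NADH and 0.2 mM pyruvate for 5 min at room temperature in Tris pH 7.4. Remaining NADH was coupled through diaphorase/resazurin, and resorufin fluorescence was read at 0 and 20 min.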
* hit, by the source's call; ? = inconclusive; . = not tested or not shown; ! = not active in a repeat; [ ] = dose if it differs, or a comment. In the library only some 3% were active in any assay of this set; here they are far more common.

SMILES | ClpP mod | BCR signal inh | KCNH2 3.1 inh | hERG WT inh | ALOX12 inh | LDHA block
O=C(O)c1cnc[nH]1 | . | . | . | . | ? | -1.2
N#Cc1ccc(Cl)cc1NC(=O)COC(=O)c1cccc(S(=O)(=O)N2CCCCCC2)c1 | . | . | . | . | ? | -4.8
COc1ccc(-c2cc(C3CCN(Cc4ccc([N+](=O)[O-])cc4)CC3)[nH]n2)cc1 | . | 1.9% | -112.3* | -87.0* | ? | -8.0
c1ccc(-c2ccccc2OCCOCCN2CCOCC2)cc1 | -0.4% | -2.1% | 3.9 | -3.0 | ? | -45.0*
CN1CCN(Cc2c(O)ccc3cc(Br)ccc23)CC1 | . | 6.3% | 11.0 | -7.8 | 5.62µM* | 3.5
CC(Sc1ccc2nnc(-c3ccc(F)cc3)n2n1)C(=O)O (stereo not given) | 3.9% | 1.8% | 5.9 | -36.4 | ? | -9.8
O=C(c1cc2ccccc2oc1=O)N1CCC(N2CCCCC2)CC1 | . | . | . | . | -28.3% | -3.4
Oc1ccc2ccccc2c1CN1CCN(C/C=C/c2ccccc2)CC1 | . | ? | -79.8* | 32.8 | ? | 4.4
CCCNC(=O)C(C)NC(=O)Cc1c(C)nc2nc(N)nn2c1C (stereo not given) | . | . | . | . | ? | 5.9
COc1ccc(CNC(=O)C[C@H]2C[C@H](C(=O)N3CCOCC3)[C@@]3(CCC4CCCC4)c4[nH]c5cc(-c6ccco6)ccc5c4CCN3C2=O)cc1OC | 4.2% | 1.6% | -10.0 | -5.7 | 39.8µM* | -15.2
NC(=O)COc1ccc(/C=C2\C(=O)ON=C2c2ccccc2)cc1 | 1.2% | 7.2% | -3.0 | -4.3 | 7.08µM* | -57.2*
C/C(=N\Nc1cccc(Cl)c1)c1ccncc1 | -0.7% | -12.0% | 6.7 | -7.8 | 17.8µM* | -7.6
O=C1ON=C(c2ccccc2)/C1=C/c1ccco1 | 0.4% | 9.5% | -10.4 | -11.6 | 7.94µM* | 2.8
CC(C)C(=O)c1ccc(O)c(O)c1 | -3.1% | ? | -84.8* | 1.5 | ? | 4.3
CN(C)c1ccc(C(=O)Nc2nc3c(s2)CCCC3)cc1 | -27.5% | ? | 2.7 | -5.2 | ? | 2.1
CCOC(=O)c1ccc(S(=O)(=O)N2CCN(c3nc(-c4cccs4)nc4ccccc34)CC2)cc1 | 10µM* | . | . | . | . | 1.9
COc1cc(/C=C(\C#N)c2nc3ccc(C)cc3[nH]2)cc([N+](=O)[O-])c1O | . | ? | -6.7 | -0.4 | 44.7µM* | 28.9
CC(C)CCNc1nc(-c2ccc(O)c(C(N)=O)c2)cs1 | . | . | . | . | 7.94µM* | ?
Cc1cccc(C(=O)OCC(=O)NC(=O)c2ccccc2)c1O | 12.6µM* | -7.4% | 12.3 | 2.0 | 12.3% | -10.1
Cc1cc(C)nc(N2CCC(C(=O)NCCc3ccc(F)cc3)CC2)n1 | ? | 2.0% | 27.3 | 2.8 | 15.6% | -6.5
CCCc1ccc(C(C)NC(=S)NCc2ccc(F)cc2)cc1 (stereo not given) | -0.7% | ? | ? | -1.7 | 31.6µM* | -2.6
COc1cccc(CN2CCCC3(C2)NC(=O)c2ccccc2O3)c1 (stereo not given) | . | . | . | . | -1.0%[176 µM] | .
CSc1nsc(SCC(=O)Nc2ccc(O)c(C(=O)O)c2)n1 | ? | -11.1% | 9.5 | 6.3 | 39.8µM* | -0.4
Cc1ccc(Cl)cc1N1CCN(C(=O)C2CCN(Cc3nc(-c4cccc(Cl)c4)oc3C)CC2)CC1 | -5.2% | . | . | . | ? | -10.7
Cc1noc(C)c1CC(=O)N1CCCC(COc2ccccc2C(=O)NC2CC2)C1 (stereo not given) | . | . | . | . | 46.7% | .
SMILES | ClpP mod | BCR signal inh | KCNH2 3.1 inh | hERG WT inh | ALOX12 inh | LDHA block
COc1cc2c(cc1OC)-c1cc(NC3CCCC3)nc(=O)n1CC2 | 31.6µM* | 15.8µM* | -6.3 | -5.6 | -2.6% | -3.3
O=C(CN1CCN(Cc2ccccc2)CC1)N1CCN(c2ccccc2)CC1 | 0.5% | -8.0% | 4.0 | 3.5 | 7.2% | -2.3
O=C(Cn1nc(-c2cccs2)ccc1=O)NC1CCCc2c1[nH]c1c(Cl)cccc21 (stereo not given) | . | . | . | . | 55.9% | .
Cc1ccccc1-c1nc(Nc2ccncc2)c2ccccc2n1 | . | . | . | . | 35.5µM* | .
CCC(CC)c1nnc(NC(=O)c2nn(Cc3ccccc3)c(=O)c3ccccc23)s1 | . | . | . | . | -4.5% | 3.9
Cc1ccccc1Cn1c(=N)n(CC(O)c2ccco2)c2ccccc21 (stereo not given) | -3.3% | ? | -21.8 | 50.6 | -1.8% | -1.9
COc1ccc(N)cc1OCCO | . | . | . | . | ? | 25.9
O=C1CCN(C(=O)C2CC=CC2)CCCC(c2nc(-c3cccnc3)no2)CCN1 (stereo not given) | . | . | . | . | 20.0% | .
Fc1ccc(C2=CC(c3ccco3)n3ncnc3N2)cc1 (stereo not given) | -28.0% | 2.9% | -14.0 | -3.6 | . | 4.0
CCOC(=O)c1nn(-c2ccccc2)c(=O)cc1SC(C)C | 0.3% | -0.6% | -72.0* | -35.3 | -29.9% | -6.4
COc1ccccc1C(=O)N1CCN(c2oc(-c3ccccc3)nc2C#N)CC1 | . | . | . | . | 27.8% | 10.1
Cc1ccc(CNC(=O)Cn2c(CO)cnc2SCC(=O)Nc2c(C)cc(C)cc2C)cc1 | . | . | . | . | ? | -13.5
Cc1ccc(C2NC(=O)c3ccccc3N2)s1 (stereo not given) | 28.2µM* | 4.0% | -5.6 | -7.0 | 1.6% | -3.1
CCCCc1ccc2nc(NC(=O)c3ccc(F)cc3)sc2c1 | . | . | . | . | -4.7% | -2.6
CC(/C=C\c1cccnc1)=C/C(=O)O | 2.2% | 0.9% | -77.1*! | -0.6 | 0.0% | -4.8
CCN(c1ccc(F)cc1)S(=O)(=O)c1ccc2[nH]cc(C(=O)NCCCN3CCOCC3)c(=O)c2c1 | -29.1% | 0.2% | -4.0 | 0.0 | -1.7% | -2.8
COC(=O)C1=NN[C@H](C(=O)OC(C)(C)C)[C@H]1c1ccccc1 | 15.8µM* | ? | 0.0 | -6.2 | -23.9% | 1.1
NC(=O)c1cc(S(=O)(=O)NCC2CCN(Cc3ccc(Cl)cc3)CC2)cs1 | . | . | . | . | ? | 2.2
CCN(Cc1ccccc1)C(=O)c1c[nH]c2ccc(S(=O)(=O)N(C)CCC#N)cc2c1=O | 31.6µM* | 2.1% | -4.5 | -13.6 | -22.5% | -1.3
O=c1[nH]c(=O)c2[nH]c(=S)[nH]c2[nH]1 | . | . | 17.1 | 8.4 | 0.708µM* | 1.1
Cc1nc(-c2nc(-c3c(C(=O)NNC(=O)Nc4ccccc4)noc3C)cs2)cs1 | 0.6% | -8.3% | -93.8* | -77.3* | 33.3% | -4.1
Cc1nc(-c2nc(-c3c(C(=O)NNC(=O)Nc4cccc(Cl)c4)noc3C)cs2)cs1 | 0.1% | -13.9% | 5.6 | -0.5 | 265.6% | -16.1
S=C1NCCc2ccc(Cl)cc2C1c1ccccc1Cl (stereo not given) | -0.2% | 5.5% | -10.5 | 12.4 | 31.6µM* | -10.6
O=C(Nc1c(C(=O)N2CCC(N3CCCCC3)CC2)oc2ccccc12)c1ccc(F)cc1 | -8.4% | -6.3% | ? | -5.4 | 21.7% | -1.6
COc1ccc(NS(=O)(=O)c2cccc(C(=O)NNC(=O)c3cncc(Br)c3)c2)cc1 | 28.2µM* | -11.3% | 2.9 | -0.3 | -0.3% | -1.8
Cc1cc(C)c(CN2CCN(Cc3ccc(C)o3)C(CCO)C2)c(-n2cccn2)c1 (stereo not given) | 25.1µM* | 1.1% | -72.4* | -23.3 | -1.6% | -8.9

Compound activity (PubChem)
